Source: PubChem BioAssay (National Center for Advancing Translational Sciences (NCATS))
An excerpt weighted towards active compounds, which were near 12% of everything screened.
PLK1 PBD block: blocks phosphopeptide binding to human PLK1 polo-box domain | Potency, µM, for inactives: max response, negative = inhibition, actives largely listed as inhibitors | Plk1 PBD binding of FITC phosphopeptide, fluorescence polarization | 360,000 tested, 2.8% active | AID 720504 | P53350; further: potency means the concentration at half of the fitted maximal effect; series mostly up to about 57 µM; on the % scale 0 is the no-effect control and ±100 the full control effect; nearly all actives have a fitted effect of over 65% in size
HP1b chromo inh: blocks HP1-beta chromodomain binding to methylated histone tails; AlphaScreen HP1-beta / biotin-H3K9me3 peptide binding; Potency, µM (titrated, usually from 114 µM), for the others: at the highest dose activity change, negative = inhibition, most hits filed as inhibitors; 390,000 tested, 0.56% active; further: potency means the concentration at half of the fitted maximal effect; nearly all actives have a fitted effect of over 70% in size
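HP1-beta protein (50 nM final) preincubated 30 min at room temperature with biotinylated H3(1-18)K9me3 peptide (50 nM) in PBS pH 7.4, 0.01% Tween-20, then compound added for 30 min. AlphaScreen streptavidin donor/nickel chelate acceptor beads (10 ug/mL final), 30 min dark, luminescence read.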
Sfp inh: inhibitors of Bacillus subtilis Sfp phosphopantetheinyl transferase; Q9F4F7; Biochemical Sfp PPTase activity, qHTS; Potency, µM, for inactives: largest response in the series, negative = inhibition, most hits filed as inhibitors; 310,000 tested, 3.5% active; AID 1490;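 further: the enzyme is Sfp with the accession as filed and its product quenches rhodamine fluorescence; potency means the concentration at half of the fitted maximal effect; 0% = enzyme reaction without inhibitor and -100% = no enzyme wells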
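After 15 min at room temperature with compound, 15 nM Sfp received 5 uM rhodamine-CoA plus 12.5 uM BHQ-2-ybbR (50 mM Hepes pH 7.6, 10 mM MgCl2). Rate came from the fluorescence difference over 30 min, ex 525/em 598 nm.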
BAZ2B block: inhibitors of human BAZ2B bromodomain; AID 504333; AlphaScreen BAZ2B-H3K14Ac peptide displacement; Potency, µM (series often up to 114 µM), for the others: top-dose activity change, negative = inhibition, hits mostly inhibitors; 360,000 tested, 4.4% active; further: potency means the concentration at half of the fitted maximal effect; on the % scale 0 is the no-effect control and ±100 the full control effect; nearly all actives have a fitted effect of over 60% in size
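AlphaScreen displacement of biotin-H3(5-23)K14Ac peptide (50 nM final) from BAZ2B (50 nM final) in PBS pH 7.4, 0.01% Tween-20; complex preformed 30 min RT, then compounds (top 110 uM) 30 min RT, beads 20 min dark.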
JMJD2A Tudor: JMJD2A Tudor domain (human) inhibition; O75164; AlphaScreen JMJD2A-Tudor / H3K4me3 peptide binding; Potency, µM (titrated, usually from 114 µM), without a hit: at the highest dose activity change, negative = inhibition, most hits filed as inhibitors; 390,000 tested, 4.4% active; further: potency means the concentration at half of the fitted maximal effect; on the % scale 0 is the no-effect control and ±100 the full control effect; nearly all actives have a fitted effect of over 50% in size
G9a block: inhibitors of human histone lysine methyltransferase G9a | 350,000 tested, 8.8% active | Q96KQ7 | Potency, µM (doses to about 102 µM), inactives show top-dose activity, negative = inhibition, actives largely listed as inhibitors | G9a H3K9 monomethylation, AlphaScreen, 2 h; further: potency means the concentration at half of the fitted maximal effect; on the % scale 0 is the no-effect control and ±100 the full control effect; nearly all actives have a fitted effect of over 75% in size
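G9a (20 nM) preincubated 15 min RT with compounds, then 500 nM biotinylated H3K9 peptide and 20 uM SAM added; 2 h RT reaction. Monomethyl-H3K9 product detected by AlphaScreen with anti-H3K9me1 antibody, streptavidin donor and anti-rabbit IgG acceptor beads.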
Sfp inh conf: confirmation of Bacillus subtilis Sfp PPTase inhibitors; 380 tested, 79% active; Potency, µM (highest dose often 114 µM), without a hit: at the highest dose activity change, negative = inhibition, usual class: inhibitors; Sfp PPTase enzymatic assay, qHTS titration; AID 2701; shares compounds with Sfp inh;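 further: potency means the concentration at half of the fitted maximal effect; plate controls were uninhibited Sfp reaction for no effect and no enzyme control for full effect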
Sfp gel assay: Blocks Sfp PPTase activity, gel read-out. Potency, µM, usual class: inhibitors. shares compounds with Sfp inh. 210 tested, 20% active. purified Sfp, gel-based phosphopantetheinylation read-out;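 active means potency below 100 µM; inconclusive means dose-dependent response but potency above 100 µM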;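 further: band intensities scaled against SCH202676 control wells before curve fitting; potency is an IC50 for inhibitors of Sfp transfer activity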
* = called active by the depositor; i = inactive; ? = inconclusive; . = no result shown; ! = not confirmed by another sample; [ ] = dose if it differs, or a comment. Unless noted, the call rests on the fitted dose curve; in most records, active means well fitted curve in the direction sought with a large enough effect; inconclusive means small, poorly fitted or top-dose-only effect, or another doubt; inactive means no such curve, though single readings can be large; an effect the other way counts as inactive or inconclusive.

SMILES	PLK1 PBD block	HP1b chromo inh	Sfp inh	BAZ2B block	JMJD2A Tudor	G9a block	Sfp inh conf	others
CCOC(=O)c1cc(-c2ccco2)nc2c1c(C)nn2CCC#N	-17%	25%	28µM*	-7%	-16%	11µM*	47µM*	Sfp gel assay=i
Fc1ccccc1C1CC(c2ccco2)=Nc2ccccc2S1 (stereo unspecified)	-13%	-11%	3.5µM*	?	?	5%[12.7 µM]	33µM*	Sfp gel assay=i
N#C/C(=C/c1ccc(N2CCCCC2)o1)c1cccc(F)c1	-9%	?	2.8µM*	40µM*	45µM*	2.5µM*	21µM*	Sfp gel assay=19µM*
CC1C(=O)N2CCCc3cc(NS(=O)(=O)c4ccccc4)cc1c32 (stereo unspecified)	-7%	25%	.	0%	-1%	?	.
CCOC(=O)c1c(C)[nH]c(C(=O)Nc2cc(OCC)c(N3CCOCC3)cc2OCC)c1C	-4%	10%	.	-24%	-30%	?	.
COC(=O)Nc1sc2c(c1C(N)=O)CCC(C)C2 (stereo unspecified)	?	10%	3.5µM*	-20%	-23%	14µM*	15µM*
c1ccc(-c2nnc(CN3CCCc4ccccc43)o2)cc1	-25%	-22%	14µM*	?	-27%[11.4 µM]	?	47µM*	Sfp gel assay=?
COc1ccccc1NS(=O)(=O)c1cc(NC(=O)c2sccc2C)ccc1N1CCCC1	6.7µM*	?	2.8µM*	-31%	-18%	3.5µM*	17µM*
CC1(C(=O)NCc2ccco2)Cc2c(-c3ccc(C(N)=O)cc3)ccnc2O1 (stereo unspecified)	2%	.	.	.	.	.	.
CCCCN(S(=O)(=O)c1ccccc1)S(=O)(=O)c1ccccc1	-1%	115%	0%	24%	62%	106%	.
CCOc1ccc(C(=O)CN2CCN(S(=O)(=O)c3ccc(F)cc3)CC2)cc1	-9%	39%	-10%	-23%	-12%	?	.
Cc1c(Cl)cccc1NC(=O)CC1SCCNC1=O (stereo unspecified)	-9%	18%	15%	-4%	-15%	-5%[12.7 µM]	.
Cn1c(C(=O)NCC2CCCO2)cc2c(=O)n(C)c3ccccc3c21 (stereo unspecified)	-2%	48%	20%	2%	-4%	?	.
CC1CCCN(C(=O)c2cn(-c3ccccc3)nc2-c2cccnc2)C1 (stereo unspecified)	0%	33%	.	7%	-6%	-4%	.
COc1cc2nc(N3CCN(C(=O)C4CCCO4)CC3)nc(N)c2cc1OC (stereo unspecified)	-15%	7%	56µM*!	2%	?	?	0%	Sfp gel assay=?
O=C1c2[nH]nc(-c3ccccc3O)c2C(c2ccc(F)cc2)N1Cc1ccco1 (stereo unspecified)	-3%	-14%	-25%	?	?	-25%[12.7 µM]	.
CCOC(=O)c1ccc(NC(=S)N2CCN(CCN=CC3=C(O)CC(C)(C)CC3=O)CC2)cc1	-13%	7%	11µM*	?	-11%	.	18%	Sfp gel assay=?
CNC[C@H](O)c1ccc(O)c(O)c1	-4%	14%	25µM*!	50µM*	-28%	7.9µM*!	?	Sfp gel assay=i
Cc1cnc(=O)[nH]c1SCC(=O)c1ccc(F)cc1	12µM*	-32%	14µM*	?	-23%	7.1µM*	8.3µM*
COc1ccc(S(=O)(=O)N2CCC[C@H]2C(=O)NC2=NCCS2)cc1	-9%	14%	12%	-39%	?	16%	.
CC1(Cc2ccccc2Cl)C(=O)Nc2ccc(OC(F)(F)F)cc21 (stereo unspecified)	-10%	.	.	.	.	.	.
NC(COCc1ccccc1)c1csc(Nc2cc(NCCCO)ncn2)n1 (stereo unspecified)	2%	.	.	.	.	.	.
CCC(Nc1ccc(-c2nc(-c3cccnc3)no2)cc1[N+](=O)[O-])c1ccccc1 (stereo unspecified)	.	36%	.	0%	-2%	-31%[59 µM]	.
CCCn1c(SCC(=O)NCc2ccc3c(c2)OCO3)n[nH]c1=O	-11%	19%	.	34%	-9%	22%[12.7 µM]	.
COc1ccc(NC(=O)c2cc(Cl)ccc2NC(=O)c2ccco2)c(OC)c1	-19%	42%	16µM*	-17%	?	-11%	47µM*	Sfp gel assay=i
O=C(O)c1cc(=O)c2c3nc4ccccc4oc-3cc(=O)c2[nH]1	.	.	45µM*	.	.	?	53µM*
COc1cccc(CNc2cccc3cccnc23)c1O	-10%	-7%	4.5µM*	?	45µM*	?	21µM*	Sfp gel assay=i
COc1ccc2cc(C(=O)C3CCCN(C(=O)c4cccnc4)C3)ccc2c1 (stereo unspecified)	0%	31%	1%	-21%	-11%	?	.
O=C(CSc1n[nH]c(-c2ccccc2O)n1)N1CCOCC1	-8%	26%	3.5µM*	?	-4%	26%	15%	Sfp gel assay=i
COc1ccccc1C(=O)Nc1ccnn1C1CCN(CCC(C)c2ccc(C)o2)CC1 (stereo unspecified)	-12%	-18%	50µM*	-28%	-34%	7.1µM*	19µM*
